Reference: the supplement of paper PMC10811239

tested on: LEGO organoid PT (PTEN-/-; TP53-/-); test: bioluminescence (viable cell) signal fold change after vs before treatment, normalised to DMSO (ratio); higher = more tumour cell growth / less inhibition; settings: 10 µM; treatment time 6 days
Method: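 Luc2-labelled iPSC-derived glioblastoma-like organoids (LEGOs, genotypes PT = PTEN-/-;TP53-/-, PTCC = plus CDKN2A/B-/-, PTN = plus NF1-/-) were treated with 10 uM drug for 6 days (applied every other day) at 37 C. Bioluminescence imaging was done before treatment and 2 days after the last dose. BLI signals were normalised to the DMSO control on the same day and then to the pre-treatment signal (N=3).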

How did the bioluminescence turn out when CCC(C)n1ncn(-c2ccc(N3CCN(c4ccc(OC[C@H]5CO[C@](Cn6cncn6)(c6ccc(Cl)cc6Cl)O5)cc4)CC3)cc2)c1=O (stereo not given in full) [Itraconazole] was run?
The bioluminescence was 1.69.

For CC1=NN(c2ccccc2)C(=O)C1 [Edaravone], which bioluminescence is on record?
Its bioluminescence is 0.893.

Which bioluminescence does the source give for NCC[C@H](O)C(=O)N[C@@H]1C[C@H](N)[C@@H](O[C@H]2O[C@H](CN)[C@@H](O)[C@H](O)[C@H]2O)[C@H](O)[C@H]1O[C@H]1O[C@H](CO)[C@@H](O)[C@H](N)[C@H]1O.O=S(=O)(O)O.O=S(=O)(O)O [Amikacin disulfate] here?
Its bioluminescence is 1.24.

For CCc1cccc2c3c([nH]c12)C(CC)(CC(=O)O)OCC3 (stereo not given) [Etodolac], which bioluminescence is on record?
Its bioluminescence is 1.

How did the bioluminescence turn out when Cc1ccccc1C(OCCN(C)C)c1ccccc1.O=C(O)CC(O)(CC(=O)O)C(=O)O (stereo not given) [Orphenadrine Citrate] was run?
Its bioluminescence is 0.847.

How did the bioluminescence turn out when CCN1CCN(C(=O)N[C@@H](C(=O)N[C@@H]2C(=O)N3[C@@H]2SC(C)(C)[C@@H]3C(=O)[O-])c2ccccc2)C(=O)C1=O.[Na+] [Piperacillin sodium salt] was run?
The bioluminescence was 1.08.

Which bioluminescence does the source give for CN(C)CCc1c[nH]c2ccc(CS(=O)(=O)N3CCCC3)cc12.O=C(O)CC(O)C(=O)O [Almotriptan Malate] here?
Its bioluminescence is 1.74.

Which bioluminescence does the source give for CCN(CC)CC(=O)Nc1c(C)cccc1C [Xylocaine] here?
The bioluminescence was 1.02.

CC1=C(CC(=O)O)c2cc(F)ccc2/C1=C\c1ccc(S(C)=O)cc1 (stereo not given) [Sulindac] was tested. Which bioluminescence did it give?
Its bioluminescence is 2.8.

How did the bioluminescence turn out when CCc1c2c(nc3ccc(OC(=O)N4CCC(N5CCCCC5)CC4)cc13)-c1cc3c(c(=O)n1C2)COC(=O)[C@]3(O)CC.Cl.O.O.O [Irinotecan hydrochloride trihydrate] was run?
Its bioluminescence is 0.98.

With O=C(CCCN1CC=C(n2c(=O)[nH]c3ccccc32)CC1)c1ccc(F)cc1 [Droperidol] as the molecule, how does the bioluminescence read?
The bioluminescence was 1.37.

CCCCCCCCCC(=O)OCCN1CCN(CCCN2c3ccccc3Sc3ccc(C(F)(F)F)cc32)CC1 [Fluphenazine decanoate] was tested. Which bioluminescence did it give?
The bioluminescence was 0.875.

For Cc1cc(NS(=O)(=O)c2ccc(N)cc2)no1 [Sulfamethoxazole], which bioluminescence is on record?
The bioluminescence was 3.73.

COc1c(N2CCNC(C)C2)c(F)cc2c(=O)c(C(=O)O)cn(C3CC3)c12 (stereo not given) [Gatifloxacin] was tested. Which bioluminescence did it give?
Its bioluminescence is 1.66.

How did the bioluminescence turn out when CCc1cc2c(cc1N1CCC(N3CCOCC3)CC1)C(C)(C)c1[nH]c3cc(C#N)ccc3c1C2=O.Cl [Alectinib hydrochloride] was run?
Its bioluminescence is 0.656.

How did the bioluminescence turn out when CN1CC(=O)N2[C@H](c3ccc4c(c3)OCO4)c3[nH]c4ccccc4c3C[C@@H]2C1=O [Tadalafil] was run?
The bioluminescence was 1.59.

CCc1c(C)[nH]c2c1C(=O)C(CN1CCOCC1)CC2.Cl (stereo not given) [Molindone hydrochloride] was tested. Which bioluminescence did it give?
The bioluminescence was 0.607.

How did the bioluminescence turn out when CC(C)c1nc(CN(C)C(=O)N[C@H](C(=O)N[C@@H](Cc2ccccc2)C[C@H](O)[C@H](Cc2ccccc2)NC(=O)OCc2cncs2)C(C)C)cs1 [Ritonavir] was run?
The bioluminescence was 1.3.

Which bioluminescence does the source give for CNC(=O)c1cc(Oc2ccc(NC(=O)Nc3ccc(Cl)c(C(F)(F)F)c3)cc2)ccn1.Cc1ccc(S(=O)(=O)O)cc1 [Sorafenib tosylate] here?
The bioluminescence was 0.401.

How did the bioluminescence turn out when CCCC(CCC)C(=O)[O-].[Na+] [Valproic acid sodium salt] was run?
Its bioluminescence is 1.11.

With Nc1nc(=O)n([C@@H]2CS[C@H](CO)O2)cc1F [Emtricitabine] as the molecule, how does the bioluminescence read?
The bioluminescence was 0.905.

With CC(C)NCC(O)COc1ccc(CC(N)=O)cc1 (stereo not given) [Atenolol] as the molecule, how does the bioluminescence read?
The bioluminescence was 1.39.

For CN(C)CC(c1ccc(O)cc1)C1(O)CCCCC1.O=C(O)CCC(=O)O (stereo not given) [Desvenlafaxine succinate hydrate], which bioluminescence is on record?
The bioluminescence was 1.67.

O=C([O-])CCCc1ccccc1.[Na+] [Sodium Phenylbutyrate] was tested. Which bioluminescence did it give?
Its bioluminescence is 1.37.

For CO/N=C(\C(=O)N[C@@H]1C(=O)N2C(C(=O)[O-])=C(C[N+]3(C)CCCC3)CS[C@H]12)c1csc(N)n1.Cl.Cl.O [Cefepime Dihydrochloride Monohydrate], which bioluminescence is on record?
Its bioluminescence is 1.05.

How did the bioluminescence turn out when C[C@@H]1COCCN1c1cc(C2([S@](C)(=N)=O)CC2)nc(-c2ccnc3[nH]ccc23)n1 [Ceralasertib] was run?
The bioluminescence was 0.917.

Nc1ccn([C@@H]2O[C@H](CO)[C@@H](O)[C@@H]2O)c(=O)n1 [Cytarabine] was tested. Which bioluminescence did it give?
The bioluminescence was 1.82.

Nc1nc(NC2CC2)c2ncn([C@H]3C=C[C@@H](CO)C3)c2n1.Nc1nc(NC2CC2)c2ncn([C@H]3C=C[C@@H](CO)C3)c2n1.O=S(=O)(O)O [Abacavir sulfate] was tested. Which bioluminescence did it give?
The bioluminescence was 0.703.

For Cl.CN(C)CC\C=C1\c2ccccc2CCc2ccccc12 [Amitriptyline hydrochloride], which bioluminescence is on record?
The bioluminescence was 1.32.

With CCCC(CCC)C(=O)O.CCCC(CCC)C(=O)[O-].[Na+] [Divalproex Sodium] as the molecule, how does the bioluminescence read?
The bioluminescence was 0.727.

For CSc1ccc2c(c1)N(CCC1CCCCN1C)c1ccccc1S2.Cl (stereo not given) [Thioridazine hydrochloride], which bioluminescence is on record?
Its bioluminescence is 0.68.

With Cc1c(C)c2c(c(C)c1O)CC[C@@](C)(CCC[C@H](C)CCC[C@H](C)CCCC(C)C)O2 [α-Vitamin E] as the molecule, how does the bioluminescence read?
Its bioluminescence is 1.31.

For C#CCN[C@@H]1CCc2ccccc21.CS(=O)(=O)O [Rasagiline Mesylate], which bioluminescence is on record?
The bioluminescence was 0.604.

Which bioluminescence does the source give for CO/N=C(\C(=O)N[C@@H]1C(=O)N2C(C(=O)[O-])=C(COC(C)=O)CS[C@H]12)c1csc(N)n1.[Na+] [Cefotaxime sodium] here?
The bioluminescence was 0.745.

Which bioluminescence does the source give for Cc1ccc(Nc2nccc(N(C)c3ccc4c(C)n(C)nc4c3)n2)cc1S(N)(=O)=O.Cl [Pazopanib HCl] here?
Its bioluminescence is 0.626.

How did the bioluminescence turn out when NS(=O)(=O)Cc1noc2ccccc12 [Zonisamide] was run?
Its bioluminescence is 0.521.

CN(C)C(=N)NC(=N)N.Cl [Metformin hydrochloride] was tested. Which bioluminescence did it give?
The bioluminescence was 2.55.

For Cc1nc2n(c(=O)c1CCN1CCC(c3noc4cc(F)ccc34)CC1)CCCC2 [Risperidal], which bioluminescence is on record?
The bioluminescence was 1.57.

How did the bioluminescence turn out when NS(=O)(=O)c1cc2c(cc1Cl)N=CNS2(=O)=O [Chlorothiazide] was run?
The bioluminescence was 0.96.

C[C@H]1COc2c(N3CCN(C)CC3)c(F)cc3c(=O)c(C(=O)O)cn1c23 [Levofloxacin] was tested. Which bioluminescence did it give?
The bioluminescence was 0.997.
